Among the data in PubChem BioAssay (NCI) are growth values, retold here.

Each structure is given as a SMILES string. About 83,000 compounds went through this panel and 20% of them were active in at least one assay; those are over-represented in the sample as a whole.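 Activity criterion: percent growth below 10, measured after cells in 96-well plates were exposed to a single compound concentration for 48 hours.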 Unmarked numbers belong to inactive results. Active and inactive are the calls of the source.

Test systems include DU-145 prostate; K-562 leukemia; MALME-3M melanoma; MDA-MB-231 breast; RXF 393 renal; SF-268 CNS; SF-295 CNS; UACC-257 melanoma; M14 melanoma; HCT-15 colon; HT29 colon; SNB-75 CNS; SNB-19 CNS; U251 CNS; PC-3 prostate; SK-MEL-5 melanoma; UACC-62 melanoma; LOX IMVI melanoma; SK-MEL-28 melanoma.
Assay in all cases: NCI-60 one-dose screen, 48 h (100 = growth as untreated, 0 = no growth, -100 = all killed)
Details in all cases: 10 µM unless noted

Consider `CCCCCCCCSC1=CC(=O)C(OC)=C(OC)C1=O`, for which the growth in the test with DU-145 prostate was 68.5%; with K-562 leukemia, 3.59% (active); in the test on MALME-3M melanoma it was -53.4% (active); in the test on MDA-MB-231 breast, 24.2%; in the test with RXF 393 renal, -69.7% (active); with SF-268 CNS, 43.6%. Besides, the growth with SF-295 CNS is 74.1%; in the test with UACC-257 melanoma it was -35.3% (active); in the test with M14 melanoma, 26.6%; in the test on HCT-15 colon, 10.9%; in the test on HT29 colon it was 35.4%; with SNB-75 CNS, 75.7%. The growth is 79.3% with SNB-19 CNS; 42.5% with U251 CNS; -13.9% (active) in the test with PC-3 prostate; 4.84% (active) with SK-MEL-5 melanoma; 42.9% in the test with UACC-62 melanoma; -48.7% (active) in the test on LOX IMVI melanoma. For the same compound, in the test on SK-MEL-28 melanoma, the growth was 72.4%.

Regarding `CCOC(=O)C12CCCC1=CC(=O)CC2` (configuration not stated), the growth in the test with DU-145 prostate was 116%; in the test with K-562 leukemia it was 89%; in the test with MALME-3M melanoma, 108%; in the test on MDA-MB-231 breast, 111%; in the test with RXF 393 renal, 113%; with SF-268 CNS, 103%. Moreover, the growth in the test with SF-295 CNS is 115%; in the test with UACC-257 melanoma it was 94.4%; in the test with M14 melanoma, 112%; in the test with HCT-15 colon, 106%; in the test with HT29 colon, 131%; with SNB-75 CNS it was 89.1%. The growth in the test on SNB-19 CNS was 99.9%; with U251 CNS, 105%; in the test on PC-3 prostate it was 94.8%; in the test on SK-MEL-5 melanoma, 103%; in the test with UACC-62 melanoma, 102%; in the test with LOX IMVI melanoma, 100%. Also, in the test with SK-MEL-28 melanoma, the growth was 106%.

Take `CCCCCCCCCCCCCCCCCCSC1=CC(=O)C(OC)=C(OC)C1=O`: the growth in the test with DU-145 prostate was 113%; in the test with K-562 leukemia, 82.2%; with MALME-3M melanoma, 112%; in the test with MDA-MB-231 breast, 93.5%; in the test on RXF 393 renal it was 97.7%; in the test on SF-268 CNS, 110%. For the same compound, the growth is 97.9% in the test on SF-295 CNS; 90.8% with UACC-257 melanoma; 74.6% with M14 melanoma; 98.7% with HCT-15 colon; 107% in the test on HT29 colon; 95.1% in the test with SNB-75 CNS. Moreover, the growth was 91.9% in the test on SNB-19 CNS; 76.4% with U251 CNS; 52% with PC-3 prostate; 86.3% in the test with SK-MEL-5 melanoma; 77% with UACC-62 melanoma; 45.9% in the test with LOX IMVI melanoma. Also, the growth with SK-MEL-28 melanoma is 97.3%.

On to `CC(C)(C)c1nn(-c2ccccc2)c2c1CC1(CN2Cc2ccc3c(c2)OCO3)C(=O)c2ccccc2C1=O`, for which the growth is 112% in the test with DU-145 prostate; 89.8% with K-562 leukemia; 148% with MALME-3M melanoma; 94.6% in the test with MDA-MB-231 breast; 93% with RXF 393 renal; 111% in the test with SF-268 CNS. The growth with SF-295 CNS was 106%; with UACC-257 melanoma, 104%; in the test with M14 melanoma, 120%; in the test with HCT-15 colon it was 105%; in the test on HT29 colon, 103%; in the test with SNB-75 CNS, 120%. Moreover, the growth with SNB-19 CNS was 111%; with U251 CNS it was 105%; with PC-3 prostate, 91.8%; in the test with SK-MEL-5 melanoma, 99.2%; in the test on UACC-62 melanoma, 92.3%; in the test on LOX IMVI melanoma it was 103%. Besides, the growth in the test with SK-MEL-28 melanoma is 116%.

With `COc1ccc(-c2c3c(nc4n[nH]c(-c5ccc(Cl)cc5)c24)-c2ccccc2C(=O)C3=O)cc1`, the growth is 22.4% with DU-145 prostate; 4.49% (active) with K-562 leukemia; -32.4% (active) in the test with MALME-3M melanoma; -28% (active) with MDA-MB-231 breast; 14.1% in the test on RXF 393 renal; -38.8% (active) with SF-268 CNS. In addition, the growth with SF-295 CNS was 77.4%; with UACC-257 melanoma, 11%; in the test on M14 melanoma, -28.4% (active); with HCT-15 colon, 21.6%; in the test on HT29 colon, -11.8% (active); with SNB-75 CNS it was 54.3%. Further, the growth is 44.3% with SNB-19 CNS; -40.2% (active) in the test with U251 CNS; 7.97% (active) with PC-3 prostate; 5.41% (active) in the test with SK-MEL-5 melanoma; -33.7% (active) in the test with UACC-62 melanoma; -50.9% (active) in the test on LOX IMVI melanoma. Further, in the test with SK-MEL-28 melanoma, the growth was 30.4%.

Turning to `COc1ccc(-c2cc(/C=C3\C(=O)Nc4ccc(Cl)cc43)[nH]n2)cc1`, the growth was 72.6% in the test with DU-145 prostate; 24% with K-562 leukemia; 33.4% in the test with MALME-3M melanoma; 73.9% in the test on MDA-MB-231 breast; 51% with RXF 393 renal; 66.3% with SF-268 CNS. The growth with SF-295 CNS is 47%; with UACC-257 melanoma, 51.7%; in the test on M14 melanoma, 44.7%; in the test on HCT-15 colon, 36.1%; in the test with HT29 colon it was 11.5%; in the test with SNB-75 CNS it was 49.8%. Moreover, the growth with SNB-19 CNS is 71.1%; in the test with U251 CNS it was 34.2%; with PC-3 prostate, 67.1%; with SK-MEL-5 melanoma, 37.9%; with UACC-62 melanoma, 40.6%; in the test with LOX IMVI melanoma, 35.2%. For the same compound, in the test with SK-MEL-28 melanoma, the growth is 61.7%.

Consider `O=C(CCCCN1CCOCC1)Nc1ccc(Cn2nnc3c2C(=O)c2nnn(Cc4ccc(NC(=O)CCCCN5CCOCC5)cc4)c2C3=O)cc1`, for which the growth in the test with DU-145 prostate was -88.6% (active); with K-562 leukemia, 6.24% (active); with MALME-3M melanoma it was -86% (active); with MDA-MB-231 breast, -1.55% (active); in the test with RXF 393 renal it was -67.4% (active); in the test on SF-268 CNS, -35.5% (active). The growth with SF-295 CNS is -87.7% (active); in the test with UACC-257 melanoma, -77.2% (active); with M14 melanoma, -90.3% (active); in the test with HCT-15 colon, -37% (active); in the test on HT29 colon, -28.6% (active); in the test on SNB-75 CNS it was -92.3% (active). In addition, the growth in the test on SNB-19 CNS was -86.2% (active); with U251 CNS, -85.2% (active); in the test with PC-3 prostate it was 0.413% (active); in the test on SK-MEL-5 melanoma, -95.8% (active); with UACC-62 melanoma, -80% (active); in the test with LOX IMVI melanoma, -23.2% (active). Also, the growth in the test with SK-MEL-28 melanoma is -54.9% (active).

Regarding `COc1ccc(/C=C/C(=O)c2c(O)c(C)c(O)c3c2OC2=CC(O)=C(C(C)=O)C(=O)[C@]23C)cc1`, the growth in the test with DU-145 prostate was 8.23% (active); in the test on K-562 leukemia it was -21.3% (active); in the test on MALME-3M melanoma it was -57.1% (active); in the test with MDA-MB-231 breast it was -26.2% (active); in the test with RXF 393 renal, -33.3% (active); in the test with SF-268 CNS, -17.5% (active). Besides, the growth with SF-295 CNS was -22.7% (active); in the test with UACC-257 melanoma it was -19.2% (active); in the test on M14 melanoma, -7.97% (active); in the test on HCT-15 colon, -21.3% (active); in the test on HT29 colon, -27.2% (active); in the test on SNB-75 CNS, -33% (active). Besides, the growth in the test on SNB-19 CNS is -14.9% (active); with U251 CNS, -27.9% (active); in the test on PC-3 prostate, -2.15% (active); in the test with SK-MEL-5 melanoma it was -85.5% (active); with UACC-62 melanoma it was -59.9% (active); with LOX IMVI melanoma, -43.4% (active). Further, the growth in the test on SK-MEL-28 melanoma is -50.7% (active).
